Results filed as inconclusive are left out. A number with no mark means an inactive call. Activity calls are given as the source filed them. The call rests on the fitted dose curve; in most records, active means well fitted curve in the direction sought with a large enough effect; inconclusive means small, poorly fitted or top-dose-only effect, or another doubt; inactive means no such curve, though single readings can be large; an effect the other way counts as inactive or inconclusive.
These compounds were tested against Rap guanine nucleotide exchange factor 3 (Homo sapiens) (UniProt O95398) (assay: Confirmatory qHTS for antagonist of cAMP-regulated guanine nucleotide exchange factor 3 (EPAC1) (AID 1645880; further: nearly all actives have a fitted effect of over 55% in size;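 on activity, negative = inhibition: plate controls were DMSO only for no effect and full effect of the ATA control for full effect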)). Conditions: EPAC1 Rap1B-BODIPY-GDP exchange, fluorescence; series mostly up to 115 µM; activity, negative = inhibition: at the top concentration.
How it was run: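 Released BODIPY-GDP fluoresces less than Rap1-bound BODIPY-GDP; the signal is followed at 480/540 nm at 5-min intervals over 30 min, after 5 min at room temperature. Reactions contain 100 nM EPAC1, 250 nM RAP1B-BODIPY-GDP and 50 uM GDP; results are normalized to ATA and DMSO.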
Potency means the concentration at half of the fitted maximal effect.

Chain of Rap guanine nucleotide exchange factor 3 (Homo sapiens) (O95398 whole entry, looked up): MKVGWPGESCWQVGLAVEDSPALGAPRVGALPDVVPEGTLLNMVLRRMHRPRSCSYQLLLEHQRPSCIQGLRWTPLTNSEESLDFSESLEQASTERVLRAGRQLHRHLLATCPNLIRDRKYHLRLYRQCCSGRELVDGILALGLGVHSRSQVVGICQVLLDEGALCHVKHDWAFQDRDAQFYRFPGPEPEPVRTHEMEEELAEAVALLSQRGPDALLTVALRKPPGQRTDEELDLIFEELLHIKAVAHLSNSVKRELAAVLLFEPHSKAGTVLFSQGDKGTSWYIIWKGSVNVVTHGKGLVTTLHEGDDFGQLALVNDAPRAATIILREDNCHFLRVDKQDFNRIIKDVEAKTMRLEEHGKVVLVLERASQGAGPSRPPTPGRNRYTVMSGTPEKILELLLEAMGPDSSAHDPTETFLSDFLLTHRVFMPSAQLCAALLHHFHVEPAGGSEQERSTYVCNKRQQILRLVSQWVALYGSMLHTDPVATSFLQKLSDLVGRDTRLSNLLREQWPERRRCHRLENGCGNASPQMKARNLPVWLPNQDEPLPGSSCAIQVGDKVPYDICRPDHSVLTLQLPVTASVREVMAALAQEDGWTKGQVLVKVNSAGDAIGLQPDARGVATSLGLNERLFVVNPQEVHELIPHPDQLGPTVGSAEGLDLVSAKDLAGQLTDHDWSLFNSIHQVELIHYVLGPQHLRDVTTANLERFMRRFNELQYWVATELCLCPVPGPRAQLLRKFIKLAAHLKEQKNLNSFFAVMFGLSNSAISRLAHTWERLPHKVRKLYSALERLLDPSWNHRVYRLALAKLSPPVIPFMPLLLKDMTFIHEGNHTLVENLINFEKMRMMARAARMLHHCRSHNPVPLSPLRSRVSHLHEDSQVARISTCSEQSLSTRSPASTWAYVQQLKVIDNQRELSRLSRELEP

SMILES | activity, negative = inhibition [%] | Potency
COC(=O)c1c(OC)cc2c(c1C)Oc1c(Cl)c(OC(C)=O)c(Cl)c(C)c1C(=O)O2 | -11.7 | 
COc1ccc2c(c1)OCc1c-2oc2cc(OC)ccc12 | 9.72 | 
O=c1c(O)c(-c2ccc(O)c(O)c2)oc2c(OC3OC(CO)C(O)C(O)C3O)c(O)cc(O)c12 (stereo not drawn) | -13.6 | 
CN(Cc1ccco1)c1nc(-c2cccc(C#N)c2)nc2ccccc12 | -1.07 | 
COc1ccc(-c2nc3cnc(Nc4cccc(OC)c4)nc3n(CCC#N)c2=O)cc1 | 7.35 | 
CC1=CC2C(CC1=O)C(C)=CCC2C(C)C (stereo not drawn) | -9.67 | 
CC1(C)C=CC(=O)[C@]2(C)C1CC(=O)[C@]1(C)C2CC[C@@]2(C)C(c3ccoc3)OC(=O)C3OC321 (stereo partly drawn) | -20.4 | 
COc1ccc2c(c1)OCC(Cc1ccc(OC)c(OC(C)=O)c1)C2=O (stereo not drawn) | -18.2 | 
CC(=O)OC1CCC23CC1(C)CCC2C(C)(C)CC3OC(C)=O (stereo not drawn) | -17.1 | 
C#C[C@]1(OC(C)=O)CCC2C3CCC4=CC(=O)CCC4C3CC[C@]21C (stereo partly drawn) | -2.18 | 
CN(Cc1ccco1)c1nc(-c2ccccc2Cl)nc2ccccc12 | -18.3 | 
O=C1CC[C@@]23/C=C/C(=O)NCCCCNCCCNC(=O)/C=C/c4ccc(c2c4)OC3C1 (stereo partly drawn) | 5.31 | 
CC(=O)OC1CC[C@]2(C)C(CC(OC(C)=O)[C@@]3(C)C4=CC(=O)OC(c5ccoc5)[C@]4(C)CCC23)C1(C)C (stereo partly drawn) | -2.61 | 
COc1cccc(-c2nc(Nc3ccncc3)c3ccccc3n2)c1 | -5.55 | 
N#C/C(=C\c1ccc(O)c(O)c1)C(=O)NCCCCc1ccccc1 |  | 15.7 µM (active)
CC(=O)Oc1ccc2c(c1)CCC1C2CC[C@]2(C)C(OC(C)=O)CCC12 (stereo partly drawn) | 1.76 | 
COc1cc(-c2coc3cc(OCc4ccccc4)c(OC)c(O)c3c2=O)cc(O)c1OC | -12 | 
COc1cc(C/C=C/c2ccccc2)c(OC)cc1O | -16.5 | 
N[C@H](C(=O)O)C(O)C(O)C(O)CO (stereo partly drawn) | -10.2 | 

What follows are compounds tested against Rap guanine nucleotide exchange factor 3 (Homo sapiens) (UniProt O95398) (assay: Confirmatory qHTS for agonist of cAMP-regulated guanine nucleotide exchange factor 3 (EPAC1) (AID 1645881; further: nearly all actives have a fitted effect of over 75% in size;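 on activation: EPAC1 catalysed release of BODIPY-GDP from Rap1B seen as fluorescence loss; 100% = effect of cAMP agonist control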)). Conditions: EPAC1 Rap1B BODIPY-GDP exchange fluorescence; series mostly up to 154 µM; activation: at the top concentration.

SMILES | activation | Potency
COc1ccc(C(=O)O)c(O)c1OC | 2.71% | 
COc1c(-c2ccc(O)c(O)c2)oc2cc(O)cc(O)c2c1=O | 12% | 
CCOC(=O)c1c(C)cc(OC)cc1O | -9.42% | 
O=C(c1cccc(F)c1)N1CCC[C@@]2(CCN(C(c3ccccc3)c3ccccc3)C2)C1 | 8.95% | 
CC(=O)Oc1ccc2c(c1C(C)C)CCC1C(C)(C)CCC[C@@]21C (stereo partly drawn) | 5.88% | 
COC(=O)CCCOc1ccc(Cl)cc1Cl | 6.1% | 
NCC1OC(n2cnc3c(=O)[nH]c(N)nc32)C(O)C1O (stereo not drawn) | -1.73% | 
Nc1nc2n[nH]nc2c(=O)[nH]1 | -4.79% [at 271 µM, 100% = cAMP control response] | 
CC(=O)OC1CC2C(C)(C)CCC(=O)[C@@]2(C)C2CC[C@@]3(C)C(c4ccoc4)OC(=O)C4OC43[C@]12C (stereo partly drawn) | -4.35% | 
O=c1cc(-c2ccc(O)c(O)c2)oc2cc(OC3OC(CO)C(O)C(O)C3O)cc(O)c12 (stereo not drawn) | -1.18% | 
C=CC(C1=CC(=O)C(OC)=CC1=O)c1ccccc1 (stereo not drawn) | 6.91% | 
COc1ccc(-c2cc(=O)c3c(OC)c(OC)c(OC)c(OC)c3o2)cc1 |  | inactive
COc1ccccc1CNc1ncnc2ccc(-c3cccnc3)cc12 | 1.33% | 
CC1(C)C(O)CC[C@]2(C)C1CC[C@@]1(C)C2C(=O)C=C2[C@@H]3C[C@@](C)(C(=O)O)CC[C@@]3(C)CCC21C (stereo partly drawn) | -7.48% | 
O=c1c(-c2ccccc2)coc2cc(O)cc(O)c12 | -15% | 
COC(=O)c1c(OC)cc2c(c1C)Oc1c(Cl)c(OC(C)=O)c(Cl)c(C)c1C(=O)O2 | 11.1% | 
COc1ccc2c(c1)OCc1c-2oc2cc(OC)ccc12 | 13% | 
Cc1ccccc1-c1ccc2ncnc(N(C)Cc3ccco3)c2c1 | 1.45% | 
O=c1c(O)c(-c2ccc(O)c(O)c2)oc2c(OC3OC(CO)C(O)C(O)C3O)c(O)cc(O)c12 (stereo not drawn) | -3.32% | 
CN(Cc1ccco1)c1nc(-c2cccc(C#N)c2)nc2ccccc12 | 8.62% | 

SMILES | activation | Potency
COc1ccc(-c2nc3cnc(Nc4cccc(OC)c4)nc3n(CCC#N)c2=O)cc1 |  | 70.6 µM (active)
CC1=CC2C(CC1=O)C(C)=CCC2C(C)C (stereo not drawn) | -11.2% | 
CC1(C)C=CC(=O)[C@]2(C)C1CC(=O)[C@]1(C)C2CC[C@@]2(C)C(c3ccoc3)OC(=O)C3OC321 (stereo partly drawn) | 12.7% | 
COc1ccc2c(c1)[C@@]1(C)CCC[C@](C)(CO)C1CC2 (stereo partly drawn) | 5.55% | 
COc1ccc2c(c1)OCC(Cc1ccc(OC)c(OC(C)=O)c1)C2=O (stereo not drawn) | 2.43% | 
CC(=O)OC1CCC23CC1(C)CCC2C(C)(C)CC3OC(C)=O (stereo not drawn) | -14.2% | 
C#C[C@]1(OC(C)=O)CCC2C3CCC4=CC(=O)CCC4C3CC[C@]21C (stereo partly drawn) | 7.47% | 
COC(=O)c1c(OC)cc2c(c1C)Oc1c(Cl)c(O)c(Cl)c(C)c1C(=O)O2 | -7.41% | 
CN(Cc1ccco1)c1nc(-c2ccccc2Cl)nc2ccccc12 | 2.47% | 
O=C1CC[C@@]23/C=C/C(=O)NCCCCNCCCNC(=O)/C=C/c4ccc(c2c4)OC3C1 (stereo partly drawn) | 3.72% | 
O=C(O)c1cc(O)c2c(c1)C(=O)c1cc(O)cc(O)c1C2=O | 8.35% | 
COc1ccc2c(c1)OC/C(=C/c1ccc(O)c(O)c1)C2=O | -5.94% | 
CC(=O)OC1CC[C@]2(C)C(CC(OC(C)=O)[C@@]3(C)C4=CC(=O)OC(c5ccoc5)[C@]4(C)CCC23)C1(C)C (stereo partly drawn) | 8.54% | 
N#C/C(=C\c1ccc(O)c(O)c1)C(=O)NCCCCc1ccccc1 | -0.343% | 
COc1cccc(-c2cncnc2NCc2ccc(OC)cc2OC)c1 | 5.91% | 
CC(=O)Oc1ccc2c(c1)CCC1C2CC[C@]2(C)C(OC(C)=O)CCC12 (stereo partly drawn) | 12.6% | 
COc1cc(-c2coc3cc(OCc4ccccc4)c(OC)c(O)c3c2=O)cc(O)c1OC | -10.2% | 
COc1cc(C/C=C/c2ccccc2)c(OC)cc1O | -5.66% | 
N[C@H](C(=O)O)C(O)C(O)C(O)CO (stereo partly drawn) | -1.48% | 
